Source: PubChem BioAssay AID588674 (Broad Institute, 2011)
Values joined by “and” are separate entries in the source; they are usually repeats but may differ in a detail not shown here. Equal values may be shown once. About 1,800 (0.5%) of roughly 360,000 compounds were called active. Only a selection was taken, and actives are over-represented in it overall. Unmarked numbers belong to inactive results.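 How the source made its calls: active means mean inhibition of at least 75% with every replicate also reaching 75%; inconclusive means mean inhibition at least 75% but some replicate below; inactive means mean inhibition below 75%.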

Test: reduction of Shn3 3'UTR firefly luciferase signal, primary screen, Schnurri-3 inhibitor project, cell-based, Clone20 osteoblasts, set 2 (AID 588674);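 further: 0% = median of neutral control wells and 100% = pilot-screen positive control compound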
Conditions: Clone20 osteoblast Shn3 3'UTR firefly luciferase, 24 h; at 12.5 µM; stronger effect = higher value

| Compound | inhibition |
| --- | --- |
| CC(=NNC(=S)N1CCCCCC1)c1ccccn1 | 95.3% (active) |
| Cc1nc2ccccc2c(C(=O)O)c1-c1ccccn1 | -12.3% |
| CC(OC(=O)c1cccnc1Cl)C(=O)NC1CCCCC1 (stereo unspecified) | -10.8% |
| Oc1c(CN2CCCC2)cc(COCc2ccccc2)c2cccnc12 | 86% (active) |
| Cc1c(CC(=O)NCC(=O)NCC(=O)O)c(=O)oc2cc3oc4c(c3cc12)CCCC4 | -25.9% |
| O=C(CSc1nnnn1-c1ccc2c(c1)CCC2)Nc1ccc2c(c1)OCCO2 | 0.48% |
| COC(=O)c1sccc1-n1cccc1C(=O)C(=O)N1CCCCC1 | 2.95% |
| FC(F)(F)c1cccc(-c2nc(COc3ccc(Cl)cc3Cl)no2)c1 | 6.45% |
| Cc1ccc(NC(=O)CN(C)CC(=O)Nc2cccc(F)c2)cc1[N+](=O)[O-] | 90.8% (active) |
| COCc1c(C(=O)N/N=C\c2cccnc2)nnn1-c1nonc1N | 9.7% |
| N#C/C(C(=S)Nc1ccccc1)=C1/NN=C(N2CCOCC2)N1c1ccccc1 | 2.09% |
| COc1c(C=O)c(CCN(C)C(=O)c2ccc(F)cc2)cc2c1OCO2 | -0.0815% |
| O=C(NCCc1ccccc1)c1cccc(NC(=O)c2ccccc2)c1 | -14.5% |
| CCOC(=O)C1=CC[C@@H](c2ccncc2)N(S(=O)(=O)c2ccc(C)cc2)C1 | 4.63% |
| Cc1ccc2c(c1)N(C(=O)CCC(=O)N1CCc3ccccc3C1)CCO2 | 11.3% |
| O=c1c2ccccc2ncn1/N=C/c1ccccc1 | -28% |
| C/C(=N\NC(=O)c1ccccc1F)c1ccccn1 | 94.8% (active) |
| O=C1C=C(c2ccnc3cc(Cl)ccc23)C[C@@H](c2ccc3c(c2)OCO3)C1 | 85.5% (active) |
| C[C@H](NC(=O)c1[nH]cnc1C(=O)Nc1nccs1)c1ccccc1 | -5.6% |
| COc1ccc(NC(=O)CCCOc2ccc(C(C)=O)cc2)cc1S(=O)(=O)N1CCCCC1 | 42.4% |
| Cc1cccc(CN2CCC(CNC(=O)Nc3ccc(F)c(Cl)c3)CC2)c1 | 31.4% |
| O=C(NCc1ccco1)C1(c2ccc(Cl)cc2)CCCC1 | -21.5% |
| O=c1c2ccccc2nc2n1C(CSCc1ccccc1)CS2 (stereo unspecified) | 76.2% |

| Compound | inhibition |
| --- | --- |
| NC1=CC(=O)C(=O)c2cccnc21 | 96.6% (active) |
| CC1CCC(N2CC(=O)N(Cc3ccc4c(c3)OCO4)C(c3ccc(F)cc3)C2=O)CC1 (stereo unspecified) | 7.77% |
| Cc1ccc(S(=O)(=O)N(C)C)cc1NC(=O)C1Cc2ccccc2CN1C(=O)c1ccco1 (stereo unspecified) | -2.14% |
| C/C(CC1CC(C)(C)OC1=O)=N/Nc1nc(-c2ccccc2)cs1 (stereo unspecified) | -73.7% |
| Cc1noc(C)c1COC(=O)Cn1c(C)nc2ccccc21 | 6.2% |
| CNc1nc(SC)nc(N(C#N)CC(=O)OC)n1 | -9.64% |
| CNC(=O)c1nnn(-c2ccccc2)c1C(=O)NC | -6.31% |
| Cc1csc(NC(=O)CSc2nc(=O)cc(N)n2-c2ccc(F)cc2)n1 | -11% |
| CC(c1ccco1)N(C(=O)c1ccc(S(=O)(=O)N2CCCCC2)cc1)c1ccccn1 (stereo unspecified) | 13.4% |
| CN(C)S(=O)(=O)c1cccc(NC(=O)COC(=O)C2(c3ccccc3F)CCCC2)c1 | 12.1% |
| Cc1ccccc1C(=O)NC(=S)Nc1ccc(N2CCN(C(=O)c3ccccc3)CC2)cc1 | 88.5% (active) |
| Cc1cc(C)n(CCC(=O)N2CCN(S(=O)(=O)c3ccc(C)c(C)c3)CC2)n1 | -21.5% |
| COc1ccc(CN2CCCC(CNC(=O)c3ccc(F)cc3)C2)cc1OC (stereo unspecified) | 3.62% |
| Cc1cc2cc3n(c2nn1)N=C(Cl)CC3 | 15.8% |
| Cc1cccc(-n2ncc(Cl)c(Cl)c2=O)c1 | 94.3% (active) |
| CCS(=O)(=O)Nc1ccc(C(=O)NCCSc2ccccc2)cc1 | -6.43% |
| C[C@H](C(=O)CC(=O)OC(C)(C)C)[C@H](O)c1ccc(C(F)(F)F)cc1 | -13.2% |
| O=C(Oc1ccccc1)Oc1ccc2c(c1)oc(=O)c1ccccc12 | -6.2% and -3.28% |
| C=CCn1c(COc2cccc3cccnc23)nnc1SCC(=O)OC | 0.069% |
| CCOC(=O)/C(=C\c1ccc([N+](=O)[O-])cc1)C(=O)c1cc(C(C)=O)c(Nc2ccccc2)s1 | 97.8% (active) |
| O=S(=O)(Nc1ccc(Oc2ncccn2)c(Cl)c1)c1ccc(F)cc1 | -28.6% |
| Cc1ccc(NC(=O)CN2CCCCC2)c2c1CC(C)(C)O2 | -24.2% |
| COc1ccc2c(c1)c(=Cc1ccc(N(C)C)cc1)c1cc(-c3ccccc3)[n+](C)n12 | 92.6% (active) |

| Compound | inhibition |
| --- | --- |
| Cc1noc(COc2ccccc2OCc2onc(C)c2Cl)c1Cl | 9.9% |
| Cc1ccccc1N1CCN(CCCN2C(=O)C3CCCCN3C2=O)CC1 (stereo unspecified) | 2.03% |
| COc1cc(C(C)=O)ccc1OC(C)C(=O)Nc1ccc(S(=O)(=O)N2CCCC2)cc1 (stereo unspecified) | -9.75% |
| Cc1cc(N)n2nc(-c3ccc(C(C)(C)C)cc3)cc2n1 | -5.54% |
| Cc1cc(=O)oc2cc(OCC(=O)N3CCN(c4ccc(F)cc4)CC3)c(Cl)cc12 | 4.64% |
| Cc1ccc(C)c(N2CCN(C(=O)CCCn3c(=O)c4cccn4c4cccnc43)CC2)c1 | 8.64% |
| C=C(C)C(=O)O[C@H]1C/C(C)=C\C(=O)/C=C(\C)[C@H](O)[C@@H]2OC(=O)C(=C)[C@@H]21 | 87.7% (active) |
| Cc1cccc(C)c1NC(=O)CN1CCN(c2ccc(F)cc2)CC1 | -13.2% |
| CC(=O)Nc1ccc(NC(=O)C(C)OC(=O)C2CC(=O)N(CCc3ccccc3)C2)cc1 (stereo unspecified) | -14.3% |
| CCOc1ccc(-n2c(SCC(=O)Nc3cc(C(=O)O)ccc3Cl)nc3ccccc3c2=O)cc1 | -1.51% |
| Cc1c(Cl)c([N+](=O)[O-])nn1Cc1ccc(C(=O)N/N=C\c2cc(Cl)ccc2O)o1 | 92.8% (active) |
| Cc1ccc(S(=O)(=O)CCC(=O)Nc2nnc(CC(C)C)s2)cc1 | -5.29% |
| O=C(NC(=S)Nc1ccc(Br)cc1F)C1CCCCC1 | -15.2% |
| Cc1ccc(C)c(Cn2nnc3c(=O)[nH]c(C(=O)Nc4ccc(F)cc4)nc32)c1 | 6.9% |
| CCOC(=O)c1c(C)[nH]c(C)c1S(=O)(=O)NCCCc1ccco1 | 6.75% |
| COc1cc(SC)ccc1C(=O)NNC(=O)C1COc2ccccc2O1 (stereo unspecified) | 4.8% |
| Cc1ccc(C(=O)CN2C(=O)NC3(CCOc4ccccc43)C2=O)s1 (stereo unspecified) | -11.6% |
| C=CCn1c(=O)c2ccccc2n2c(SCC(=O)N3CCCc4ccccc43)nnc12 | -3.54% |
| CSc1nnc(NC(=O)c2nc(S(=O)(=O)Cc3ccc(C)cc3)ncc2Cl)s1 | 97% (active) |
| CCCN(CC(=O)Nc1ccccc1OC)C(=O)CCC(=O)c1ccc(F)cc1 | 8.98% |
| O=C(/C=C/c1ccc([N+](=O)[O-])cc1)NCCSCc1ccco1 | -1.26% |
| Cc1ccc(-c2nn(-c3ccc(F)cc3)cc2C(=O)NCC(c2cccs2)N2CCOCC2)cc1 (stereo unspecified) | 13.6% |
| COc1ccc(CCNC(=O)C(=O)NCC2CCNCC2)cc1OC | -3.81% |

| Compound | inhibition |
| --- | --- |
| O=S1(=O)CC(N2CCN(c3ccccn3)CC2)CN1Cc1ccc(F)cc1 (stereo unspecified) | 11.2% |
| O=c1[nH]c2cccnc2n(CCNc2ncc(C(F)(F)F)cc2Cl)c1=O | 2.77% |
| CC(=O)Nc1cccc(C(=O)OCC(=O)NCc2cc(C)c(O)c(C)c2)c1 | -47.1% |
| COc1cccc(/C=N/Nc2cc(C)nc(-c3ccccc3O)n2)c1O | 86.9% (active) |
| O=C(CN1CCN(C(=O)C2CCCO2)CC1)Nc1c(Cl)cccc1Cl (stereo unspecified) | 1.7% |
| CN(CC1CCCO1)S(=O)(=O)c1ccc(C(=O)Nc2ccc([N+](=O)[O-])cc2)cc1 (stereo unspecified) | 39.9% |
| Cc1ccc(-n2c(=O)c(C#N)cc3c(=O)n4ccccc4nc32)cc1C | 6.55% |
| C=CCOc1ccccc1NC(=O)CN1C(=O)CNC1=O | -14.9% |
| O=C(/C=C/Sc1ncn[nH]1)c1ccc(Cl)cc1 | 97.7% (active) |
| CCCCCCCCCCOC(=O)C[N+](C)(C)CC1CCCCC1O (stereo unspecified) | 2.65% |
| CC(C)(C)c1ccc(/C=C2\Oc3c(ccc(O)c3CN3CCN(CCO)CC3)C2=O)cc1 | 7.57% |
| Nc1nonc1-n1nnc(C(=O)N/N=C/c2cc(Br)ccc2O)c1CSC1=NCCS1 | 94% (active) |
| NS(=O)(=O)c1ccc(CNC(=S)NC(=O)c2ccco2)cc1 | 93.5% (active) |
| CCCN(CCC)CCNC(=O)c1cc2c(C)nc3ccccc3c2o1 | 24.7% |
| CC(C)c1ccc(Cc2nnc(NCCCO)[nH]c2=O)cc1 | 7.96% |
| CCCOC(=O)c1[nH]c2c(c1C)C(=O)CC(c1cccs1)C2 (stereo unspecified) | 24.4% |
| O=C(CSc1nc(O)c(Cc2ccccc2)c(=O)[nH]1)Nc1nc2c(s1)CCCC2 | 8.82% |
| Cc1cc(C)nc(N/N=C/c2c(CO)cnc(C)c2O)n1 | 39% |
| Oc1c(CN2CCN(c3ccc(F)cc3)CC2)cc(Cl)c2cccnc12 | 83.5% (active) |
| O=C(OC12CC3CC(CC(C3)C1)C2)c1ccc(NCc2cc(O)ccc2O)cc1 | 98.1% (active) |
| CN(CCO)S(=O)(=O)c1ccc2c(c1)C(=O)c1cc(S(=O)(=O)N(C)CCO)ccc1-2 | 16.6% |
| Clc1ccc(Cl)c(Oc2ccc(Oc3nc(Cl)ccc3Cl)cc2)n1 | -2.29% |
